Common to all, as to experiment: NCI-60 one-dose screen, 48 h (100 = growth as untreated, 0 = no growth, -100 = all killed)
In one experiment the test system is HCT-15 colon. As to conditions: 10 µM unless noted.
The subject of a further experiment is HT29 colon. As to conditions: 10 µM unless noted.
For a further experiment, the system named is SNB-75 CNS. As to conditions: 10 µM unless noted.
The subject of the next experiment is SNB-19 CNS. As to conditions: 10 µM unless noted.
The test system of a further experiment is U251 CNS. As to conditions: 10 µM unless noted.
The next experiment has as its system PC-3 prostate. As to conditions: 10 µM unless noted.
The next experiment relates to SK-MEL-5 melanoma. As to conditions: 10 µM unless noted.
A further experiment concerns UACC-62 melanoma. As to conditions: 10 µM unless noted.
The subject of a further experiment is LOX IMVI melanoma. As to conditions: 10 µM unless noted.
In a further experiment the test system is SK-MEL-28 melanoma. As to conditions: 10 µM unless noted.
Another experiment deals with SK-MEL-2 melanoma. As to conditions: 10 µM unless noted.
Another experiment has as its system EKVX NSCLC. As to conditions: 10 µM unless noted.
For a further experiment, the system named is SN12C renal. As to conditions: 10 µM unless noted.
A further experiment has as its system UO-31 renal. As to conditions: 10 µM unless noted.
The test system of the next experiment is TK-10 renal. As to conditions: 10 µM unless noted.
Another experiment concerns ACHN renal. As to conditions: 10 µM unless noted.
Another experiment has as its system CAKI-1 renal. As to conditions: 10 µM.
The subject of a further experiment is A498 renal. As to conditions: 10 µM unless noted.
Another experiment concerns CCRF-CEM leukemia. As to conditions: 10 µM unless noted.
The test system of another experiment is MOLT-4 leukemia. As to conditions: 10 µM unless noted.

The panel holds about 83,000 compounds, 20% with a hit somewhere; the sample as a whole holds those more often.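 The test compound was applied at a single concentration to cells in 96-well plates for 48 hours, and percent growth was recorded.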 Unmarked numbers belong to inactive results. Activity calls are given as the source filed them. Rule for the calls: active = growth percent below 10; inactive = the rest.

With `O=C1CC2(CCOCC2)Oc2ncccc21`, the growth is -62.6% (active) in the experiment with HCT-15 colon; 49.8% in the experiment on HT29 colon; 115% in the experiment on SNB-75 CNS; 51.4% in the experiment on SNB-19 CNS; 22.3% in the experiment with U251 CNS; 88.7% with PC-3 prostate. Also, the growth in the experiment on SK-MEL-5 melanoma is 100%; with UACC-62 melanoma, 61.1%; in the experiment with LOX IMVI melanoma it was -78.7% (active); with SK-MEL-28 melanoma, -22.3% (active); with SK-MEL-2 melanoma, 95.9%; in the experiment with EKVX NSCLC it was 93.5%. For the same compound, the growth with SN12C renal was 33.1%; in the experiment on UO-31 renal it was 101%; in the experiment on TK-10 renal it was 60.5%; in the experiment on ACHN renal, 36.3%; in the experiment with CAKI-1 renal it was 94.2%; in the experiment on A498 renal, 99.6%. Moreover, the growth with CCRF-CEM leukemia is 0.712% (active); in the experiment with MOLT-4 leukemia, 13.5%.
For `Cc1ccc(NC(=O)c2cccc(CN3CCN(C)CC3)c2)cc1Oc1ccc(-c2[nH]nc3ncnc(N)c23)cc1`, the growth with HCT-15 colon is 86.1%; in the experiment on HT29 colon it was 5.69% (active); in the experiment on SNB-75 CNS it was 66.8%; with SNB-19 CNS, 81.9%; in the experiment with U251 CNS it was 64.6%; with PC-3 prostate, 72.9%. The growth in the experiment on SK-MEL-5 melanoma was 76.7%; with UACC-62 melanoma, 73%; in the experiment with LOX IMVI melanoma, 29.9%; in the experiment on SK-MEL-28 melanoma it was 72.9%; in the experiment with SK-MEL-2 melanoma, 73.8%; with EKVX NSCLC, 97.5%. Also, the growth with SN12C renal was 80%; in the experiment on UO-31 renal, 93.3%; in the experiment with TK-10 renal, 93.5%; with ACHN renal, 92.6%; in the experiment on CAKI-1 renal, 59.3%; in the experiment with A498 renal, 89.2%. Further, the growth was 47% with CCRF-CEM leukemia and 0.353% (active) in the experiment on MOLT-4 leukemia.
`COc1ccc(-c2nn(-c3ccccc3)cc2/C=C/C(=O)c2ccc(NC(=O)CCCCCCC(=O)NO)cc2)cc1`: the growth is 80.5% in the experiment on HCT-15 colon; 94.4% in the experiment with HT29 colon; 96.6% with SNB-75 CNS; 106% in the experiment on SNB-19 CNS; 106% with U251 CNS; 95.8% in the experiment with PC-3 prostate. Moreover, the growth in the experiment on SK-MEL-5 melanoma is 101%; in the experiment with UACC-62 melanoma, 94.9%; in the experiment on LOX IMVI melanoma it was 90.4%; in the experiment with SK-MEL-28 melanoma, 113%; in the experiment with SK-MEL-2 melanoma it was 109%; with EKVX NSCLC it was 97.2%. Besides, the growth in the experiment with SN12C renal is 92.7%; in the experiment on UO-31 renal, 93.7%; in the experiment on TK-10 renal, 107%; in the experiment on ACHN renal, 111%; in the experiment on CAKI-1 renal it was 81.9%; with A498 renal, 68.4%. Besides, the growth is 92.5% in the experiment with CCRF-CEM leukemia and 70.3% with MOLT-4 leukemia.
`COc1cc(/C=C/C(=O)c2ccc(NC(=O)CSc3nnc(-c4ccc5nc(-c6ccccc6)[nH]c5c4)o3)cc2)cc(OC)c1OC`: the growth with HCT-15 colon is 87.6%; in the experiment on HT29 colon, 104%; in the experiment with SNB-75 CNS, 81.1%; in the experiment with SNB-19 CNS it was 84.4%; with U251 CNS it was 80.6%; with PC-3 prostate, 99%. The growth was 92.2% with SK-MEL-5 melanoma; 83% in the experiment with UACC-62 melanoma; 56% with LOX IMVI melanoma; 93.4% in the experiment on SK-MEL-28 melanoma; 105% in the experiment with SK-MEL-2 melanoma; 99% in the experiment on EKVX NSCLC. Besides, the growth was 90.8% in the experiment with SN12C renal; 89.4% in the experiment on UO-31 renal; 137% in the experiment with TK-10 renal; 101% with ACHN renal; 105% with CAKI-1 renal; 84.4% with A498 renal. In addition, the growth was 37.5% in the experiment with CCRF-CEM leukemia and 65% in the experiment on MOLT-4 leukemia.
Turning to `C#C[C@]1(O)CC[C@H]2[C@@H]3CC=C4c5sc(C6CC6)nc5CC[C@]4(C)[C@H]3CC[C@@]21C`, the growth in the experiment with HCT-15 colon was 50.4%; with HT29 colon, 70.2%; in the experiment with SNB-75 CNS, 94.8%; in the experiment on SNB-19 CNS, 90%; with U251 CNS, 66.3%; in the experiment on PC-3 prostate, 67.2%. The growth with SK-MEL-5 melanoma was 93.5%; in the experiment with UACC-62 melanoma, 67.7%; in the experiment on LOX IMVI melanoma, 62.6%; in the experiment with SK-MEL-28 melanoma, 69.3%; with SK-MEL-2 melanoma, 90%; with EKVX NSCLC it was 80.1%. Besides, the growth is 86.1% in the experiment with SN12C renal; 68.8% with UO-31 renal; 124% with TK-10 renal; 91.4% in the experiment on ACHN renal; 79.6% with CAKI-1 renal; 99.9% in the experiment with A498 renal. The growth with CCRF-CEM leukemia is 58.7%; in the experiment with MOLT-4 leukemia it was 46.8%.
Turning to `O=C(NCCNc1cc(-c2cn(-c3ccccc3)nc2-c2cccc(O)c2)ccn1)Nc1ccc(Cl)c(C(F)(F)F)c1`, the growth in the experiment on HCT-15 colon was 2.46% (active); with HT29 colon, 34.8%; in the experiment with SNB-75 CNS, 42.8%; in the experiment on SNB-19 CNS it was 46.8%; in the experiment with U251 CNS it was 42.8%; in the experiment with PC-3 prostate it was 42.2%. Also, the growth with SK-MEL-5 melanoma is 65.9%; with UACC-62 melanoma it was 77%; with LOX IMVI melanoma, 0.724% (active); in the experiment with SK-MEL-28 melanoma it was 42.1%; with SK-MEL-2 melanoma, 104%; with EKVX NSCLC it was 56.7%. The growth is 65.6% in the experiment on SN12C renal; 42.1% with UO-31 renal; 98.1% in the experiment with TK-10 renal; 44.2% in the experiment on ACHN renal; 46% in the experiment with CAKI-1 renal; 72.5% in the experiment on A498 renal. For the same compound, the figures for the growth with CCRF-CEM leukemia and in the experiment with MOLT-4 leukemia were 54.1% and 47.1%, respectively.
Turning to `Cc1cc2nc(C(Cl)Cl)nc(-c3ccco3)n2n1`, the growth with HCT-15 colon was 72%; in the experiment on HT29 colon it was 37.2%; in the experiment on SNB-75 CNS it was 94.5%; with SNB-19 CNS, 62.8%; in the experiment on U251 CNS, 53.8%; with PC-3 prostate, 73%. Besides, the growth in the experiment with SK-MEL-5 melanoma was 97.8%; with UACC-62 melanoma, 78.2%; with LOX IMVI melanoma, 93.4%; in the experiment on SK-MEL-28 melanoma, 87.6%; with SK-MEL-2 melanoma, 103%; in the experiment with EKVX NSCLC, 63.8%. Moreover, the growth is 93.7% with SN12C renal; 90.7% in the experiment with UO-31 renal; 89.5% in the experiment with TK-10 renal; 22% in the experiment on ACHN renal; 51.2% with CAKI-1 renal; 51.7% in the experiment with A498 renal. In addition, the figures for the growth in the experiment on CCRF-CEM leukemia and in the experiment with MOLT-4 leukemia were 98.2% and 74.3%, respectively.
Turning to `O=S(=O)(Nc1cc(Cl)c(F)c(Cl)c1)c1ccc(-c2cnc(C3CC3)o2)cc1`, the growth in the experiment on HCT-15 colon is 35.2%; with HT29 colon it was 13.4%; in the experiment on SNB-75 CNS it was -4.2% (active); in the experiment on SNB-19 CNS, 44.3%; with U251 CNS, 30.4%; in the experiment on PC-3 prostate, 25.2%. Besides, the growth in the experiment on SK-MEL-5 melanoma was 28.8%; in the experiment with UACC-62 melanoma, 42.6%; in the experiment on LOX IMVI melanoma, 43.2%; in the experiment on SK-MEL-28 melanoma, 66.7%; with SK-MEL-2 melanoma, 51.9%; in the experiment on EKVX NSCLC it was 47.6%. Further, the growth with SN12C renal is 48.7%; with UO-31 renal it was 56.8%; in the experiment with TK-10 renal, 72.5%; with ACHN renal it was 49.4%; with CAKI-1 renal, 12%; in the experiment on A498 renal, 15.5%. The growth is 20.7% in the experiment on CCRF-CEM leukemia and 38% in the experiment on MOLT-4 leukemia.
